# Test results reported in PubChem BioAssay.
# Calls of active or inactive are those of the source. Cut-off read from the data, not from the text of the source, unless noted: active = inhibition above about 80%; inactive = the rest.
# Columns and labels:
# [1] = viability loss with induced miR-34 in A549 – imaging, A549 dox-inducible miR-34, nuclei and caspase counts, primary screen (AID 1347080;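 active = compounds whose cell count with miR-34 switched on is under 0.7 times the count with it off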); details: A549 miR-34 inducible, Hoechst nuclei count, 48 h
# [2] = MELAS cybrid and Rieske KO viability enhancers – cell-based, MELAS cybrids, Rieske KO mouse fibroblasts, CellTiter-Glo, primary screen (AID 1508586;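 active = mean z-score across replicates of 1.96 or higher in either the MELAS or the Rieske mutant cell line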;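 note: z relative to plate mean and SD of compound and empty wells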); details: low glucose
# [3] = growth inhibition, single agent or in combination, cell-based, chromothripsis tumors, cisplatin or BGB combos (AID 1671449); details: LFS_MB_P medulloblastoma cells;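 note: cells exposed for 96 hours; 0% = vehicle DMSO and 100% = killing by high DMSO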
# [4] = growth inhibition, single agent and combos, cell-based, chromothripsis tumors, cisplatin or BGB combos (AID 1671450); details: HDN33 neuroblastoma cells, stronger effect = higher value;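 note: cells exposed to compound for four days; 0% = vehicle DMSO and 100% = cell killing by high DMSO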
# [5] = growth inhibition, single agents and combos, ICB984, cell-based, cisplatin or BGB combos, synergistic combos for chromothripsis tumors (AID 1671451; call rule not given here;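 note: cells exposed for 96 hours before readout; 0% = vehicle DMSO and 100% = killing by high DMSO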); details: ICB984 medulloblastoma cells, drug combinations, stronger effect = higher value
# [6] = growth inhibition, single agents and combos, LFS_MB_1R, cell-based, cisplatin or BGB combos, synergistic combos for chromothripsis tumors (AID 1671452); details: LFS_MB_1R medulloblastoma cells, stronger effect = higher value;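 note: cells exposed for 96 hours before readout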
# [7] = growth inhibition, single agents and combos, HTB85, cell-based, BGB or cisplatin IC20 combos, synergistic combos for chromothripsis tumors (AID 1671453); details: HTB85 osteosarcoma cells, drug combinations, stronger effect = higher value;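 note: cells exposed for 96 hours before readout; 0% = vehicle DMSO and 100% = high DMSO killing control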
# [8] = growth inhibition, single agents and combos, CRL2098, cell-based, BGB or cisplatin IC20 combos, synergistic combos for chromothripsis tumors (AID 1671454); details: CRL2098 osteosarcoma cells, drug combinations, stronger effect = higher value;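 note: cells exposed for 96 h before readout; 0% = vehicle DMSO and 100% = killing by high DMSO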
# [9] = growth inhibition, single agents and combos, HD-MB03, cell-based, BGB or cisplatin IC20 combos, synergistic combos for chromothripsis tumors (AID 1671455; in the data active = inhibition above about 83%;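 note: 0% = vehicle DMSO and 100% = high DMSO as cytotoxic control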); details: HD-MB03 medulloblastoma cells, stronger effect = higher value
# [10] = growth inhibition, single agents and combos, UWB1.289, cell-based, BGB or cisplatin combos, synergistic combos for chromothripsis tumors (AID 1671456); details: UWB1.289 ovarian carcinoma cells, stronger effect = higher value;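 note: cells exposed to compound for four days; 0% = vehicle DMSO and 100% = killing by high DMSO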
# [11] = growth inhibition, single agents and combos, LFS_MB_2R, cell-based, cisplatin combos, synergistic combos for chromothripsis tumors (AID 1671457); details: LFS_MB_2R medulloblastoma cells, stronger effect = higher value;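 note: cells exposed to compound for four days before readout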
# [12] = growth inhibition, MDA-MB-436, cell-based, BGB or cisplatin combos, synergistic combos for chromothripsis tumors (AID 1671458; call rule not given here;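 note: cells exposed for 96 hours; 0% = vehicle DMSO and 100% = killing by high DMSO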); details: MDA-MB-436 breast carcinoma growth inhibition, drug combinations, stronger effect = higher value
# [13] = UWB1.289_BRCA1 ovarian cancer growth, cell-based, BGB or cisplatin combinations (AID 1671459); details: UWB1.289 BRCA1 ovarian carcinoma, drug combinations, stronger effect = higher value
# [14] = drug combination toxicity in non-malignant astrocytes – cell-based, BGB or cisplatin IC20 combos, cytotoxicity control for chromothriptic childhood tumor combination screen (AID 1671460); details: Human astrocytes, viability inhibition, drug combinations, at 0.5 µM, stronger effect = higher value;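 note: cells exposed to compounds for 96 hours before viability readout; 0% = vehicle and 100% = killing control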
# [15] = BT084 cell growth, single and combined drugs, ICGC_MB145, cisplatin and BGB IC40 combos (AID 1671461); details: BT084 medulloblastoma cells, drug combinations, stronger effect = higher value;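 note: cells exposed to drugs for 96 hours; 0% = vehicle DMSO and 100% = high DMSO full killing control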
# [16] = RCMB18 cell growth, single agent and combined, cisplatin and BGB IC40 combos (AID 1671462); details: RCMB18 medulloblastoma cells, stronger effect = higher value;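 note: cells exposed to compound for four days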
# [17] = CRL1545 cell growth, single agent and combined, cisplatin and BGB IC20 combos (AID 1671464); details: CRL1545 osteosarcoma cells, stronger effect = higher value;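 note: cells exposed to compound for 96 hours before readout; 0% = vehicle DMSO and 100% = high DMSO killing control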
# [18] = measured here: combination with BGB IC40, at 0.05 µM
# [19] = measured here: with BGB IC20 combination, at 0.5 µM
# [20] = measured here: with cisplatin IC20 combination, at 0.5 µM
# [21] = measured here: combination with cisplatin, at 0.5 µM
# [22] = measured here: combination with cisplatin, at 5 µM
smiles,measurement,setting,value
CC1CN(c2c(F)c(N)c3c(=O)c(C(=O)O)cn(C4CC4)c3c2F)CC(C)N1 (centres undefined),fold change,"[1]; stronger effect = lower value, cell number ratio, induced over uninduced",0.949 (inactive)
same,fold change,[1]; measured here: relative caspase fold change +Dox/-Dox,1.47
same,cell count,"[1]; measured here: total cells with miR-34 induction, stronger effect = lower value",8380
same,cell count,[1]; measured here: total cells without miR-34 induction,8840
same,z-score,"[2]; MELAS cybrid survival, CellTiter-Glo 48 h, stronger effect = higher value",-0.385 (inactive)
same,z-score,"[2]; Rieske KO mouse fibroblast survival, CellTiter-Glo 72 h",0.474
same,inhibition,"[3]; at 0.5 µM, stronger effect = higher value",-8.35% (inactive)
same,inhibition,"[3]; measured here: combination with BGB IC20, at 0.005 µM",-4.46%
same,inhibition,"[3]; measured here: combination with BGB IC40, at 0.005 µM",-31.5%
same,inhibition,[3]; [18],-15.2%
same,inhibition,"[3]; measured here: combination with cisplatin, at 0.5 µM, stronger effect = higher value",-6.19%
same,inhibition,"[3]; measured here: combination with cisplatin, at 5 µM, stronger effect = higher value",-16.6%
same,inhibition,"[4]; BGB combo, at 5 µM",12%
same,inhibition,[4]; at 0.5 µM,-0.91% (inactive)
same,inhibition,"[4]; cisplatin combo, at 5 µM",-6.01%
same,inhibition,[4]; [19],11.5%
same,inhibition,[4]; [20],-1.5%
same,inhibition,"[4]; single agent, at 5 µM",6.32%
same,inhibition,"[5]; BGB IC20 combo, at 0.005 µM",-1.67%
same,inhibition,"[5]; BGB IC40 combo, at 0.005 µM",11%
same,inhibition,"[5]; BGB IC40 combo, at 0.05 µM",-1.88%
same,inhibition,[5]; at 0.5 µM,7.87% (inactive)
same,inhibition,"[5]; cisplatin combo, at 0.05 µM",-1.88%
same,inhibition,"[5]; cisplatin combo, at 0.5 µM",11.3%
same,inhibition,"[5]; cisplatin combo, at 5 µM",13.8%
same,inhibition,"[5]; measured here: 5 uM single agent, at 5 µM",-29.6%
same,inhibition,[6]; at 0.5 µM,-11.6% (inactive)
same,inhibition,[6]; [18],17.7%
same,inhibition,[6]; [21],-11.6%
same,inhibition,[6]; [22],6.53%
same,inhibition,[7]; at 0.5 µM,-1.44% (inactive)
same,inhibition,"[7]; measured here: with BGB IC20, at 0.5 µM",-7.64%
same,inhibition,"[7]; measured here: with BGB IC20, at 5 µM",3.84%
same,inhibition,"[7]; measured here: with cisplatin IC20, at 0.5 µM",-9.9%
same,inhibition,"[7]; measured here: with cisplatin IC20, at 5 µM",-0.774%
same,inhibition,"[7]; single agent, at 5 µM",7.58%
same,inhibition,[8]; at 0.5 µM,10.8% (inactive)
same,inhibition,"[8]; measured here: combination with BGB at IC20, at 0.5 µM",-2.31%
same,inhibition,"[8]; measured here: combination with cisplatin at IC20, at 0.5 µM",38.8%
same,inhibition,[9]; at 0.5 µM,-2.01% (inactive)
same,inhibition,"[9]; measured here: combo with BGB at IC20, at 0.5 µM",-4.41%
same,inhibition,"[9]; measured here: combo with cisplatin at IC20, at 0.5 µM",2.33%
same,inhibition,[10]; at 0.5 µM,8.04% (inactive)
same,inhibition,"[10]; measured here: inhibition with BGB combination, at 0.05 µM",0.724%
same,inhibition,"[10]; measured here: inhibition with cisplatin combination, at 0.05 µM",-2.03%
same,inhibition,[11]; at 0.5 µM,-6.3% (inactive)
same,inhibition,[11]; [21],-7.26%
same,inhibition,[11]; [22],2.01%
same,inhibition,[12]; at 0.5 µM,-9.1% (inactive)
same,inhibition,"[12]; measured here: BGB combination, at 0.5 µM",-2.77%
same,inhibition,"[12]; measured here: BGB combination, at 5 µM",-17.3%
same,inhibition,"[12]; measured here: cisplatin combination, at 0.5 µM",-22.6%
same,inhibition,"[12]; measured here: cisplatin combination, at 5 µM",-5.2%
same,inhibition,"[13]; BGB combination, concentration series, at 5 µM",10.9%
same,inhibition,[13]; at 0.5 µM,7.45% (inactive)
same,inhibition,"[13]; cisplatin combination, concentration series, at 5 µM",7.13%
same,inhibition,[14],-1.22% (inactive)
same,inhibition,[14]; measured here: combo with BGB IC20,2.7%
same,inhibition,[14]; measured here: combo with cisplatin IC20,-10.7%
same,inhibition,[15]; at 0.5 µM,-22.6% (inactive)
same,inhibition,"[15]; cisplatin combination, at 0.5 µM",-28.7%
same,inhibition,"[15]; cisplatin combination, at 5 µM",-70.7%
same,inhibition,"[15]; measured here: BGB IC40 combination 0.05 uM, at 0.05 µM",2.3%
same,inhibition,"[15]; single agent, at 5 µM",-7.96%
same,inhibition,[16]; at 0.5 µM,-6.55% (inactive)
same,inhibition,"[16]; cisplatin combo, at 5 µM",2%
same,inhibition,"[16]; measured here: BGB IC40 combination, at 0.05 µM",11.2%
same,inhibition,[16]; [21],-22.2%
same,inhibition,"[16]; single agent, at 5 µM",-18.8%
same,inhibition,[17]; at 0.5 µM,-2.34% (inactive)
same,inhibition,[17]; [19],14.7%
same,inhibition,[17]; [20],-10.9%
same,inhibition,"[17]; single agent, at 0.05 µM",39.2%
same,inhibition,"[17]; single agent, at 5 µM",26.7%
